Results filed as inconclusive are left out. Entries that show only a call come without a potency. Activity calls are given as the source filed them. Calls come from the whole dose curve; as a rule, active = well fitted curve in the direction sought with a large enough effect; inconclusive = small, poorly fitted or top-dose-only effect, or another doubt; inactive = no such curve, though single readings can be large; an effect the other way counts as inactive or inconclusive.
molecular target: Calcium and integrin-binding protein 1 (Homo sapiens) (UniProt Q99828); experiment: Validation qHTS for Identification of Calcium Integrin Binding protein 1 (CIB1) Competitor (AID 1508618); conditions: CIB1-GST / FITC-alphaIIb peptide fluorescence polarization; series mostly up to 114 µM
In short: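 CIB1-GST (1 uM final) in 5 mM HEPES pH 7.4, 125 mM NaCl, 5 mM CaCl2, 0.01% Tween20 was preincubated 15 min at room temperature with compound (up to 114 uM), then FITC-alphaIIb peptide (100 nM) added for 15 min; fluorescence polarization read.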

Sequence of Calcium and integrin-binding protein 1 (Homo sapiens) (Q99828 whole entry, looked up): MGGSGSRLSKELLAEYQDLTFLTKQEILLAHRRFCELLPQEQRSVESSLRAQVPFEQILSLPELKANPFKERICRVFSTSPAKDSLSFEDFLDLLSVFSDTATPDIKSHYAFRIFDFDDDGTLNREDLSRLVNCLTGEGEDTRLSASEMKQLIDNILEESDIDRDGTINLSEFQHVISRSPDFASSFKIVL

SMILES	outcome
Nc1ncnc2n[nH]c(Nc3ccc(F)cc3)c12	inactive
COc1cccc2c1[C@@H]1CN(CCCCn3c(=O)[nH]c4c(sc5ncc(-c6ccccc6)nc54)c3=O)C[C@@H]1CO2	inactive
Cn1cnc2c(NCc3ccccc3)nc(NCCO)nc21	inactive

molecular target: Calcium and integrin-binding protein 1 (Homo sapiens) (UniProt Q99828); experiment: Primary qHTS for Identification of Calcium Integrin Binding Protein 1 (CIB1) Competitor (AID 1508620); conditions: CIB1-GST / FITC-alphaIIb peptide fluorescence polarization; series mostly up to 114 µM; note: potency is the fitted concentration of half-maximal effect
In short: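 Fluorescence polarization competition: CIB1-GST (1 uM final) preincubated with compound 15 min at room temperature, then FITC-labeled alphaIIb peptide (100 nM final) added for another 15 min. Polarization read at Ex 480/Em 540.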

SMILES	Potency
O=C(OCC(O)CO)c1ccccc1Nc1ccnc2c(C(F)(F)F)cccc12 (configuration not stated)	inactive
O=C(Nc1ccc(Cl)cc1)Nc1ccc(Cl)c(C(F)(F)F)c1	inactive
O=C(CCCCCCCCC#CI)Oc1ccccc1	inactive
CC(=O)[C@@]1(O)CC[C@H]2[C@@H]3C[C@H](C)C4=CC(=O)CC[C@]4(C)[C@H]3CC[C@@]21C	inactive
CC1CN(c2cc3c(cc2F)c(=O)c(C(=O)O)cn3-c2ccc(F)cc2F)CCN1 (configuration not stated)	inactive
O=C1NCCN1CCN1CCC(c2cn(-c3ccc(F)cc3)c3ccc(Cl)cc23)CC1	inactive
COC(=O)C1=C(C)NC(C)=C(C(=O)OCCc2ccc(N3CCN(C(c4ccccc4)c4ccccc4)CC3)cc2)C1c1cccc([N+](=O)[O-])c1 (configuration not stated)	inactive
CC(=O)[C@H]1CC[C@H]2[C@@H]3C=CC4=CC(=O)CC[C@@]4(C)[C@@H]3CC[C@]12C	inactive
O=c1[nH]sc2cc(Cl)ccc12	3.55 µM (active)
CC(C)(C)c1ccc(O)c(O)c1	inactive
CCCCCCCCCCCCCC[N+](C)(C)C	inactive
Nc1ncnc2n[nH]c(Nc3ccc(F)cc3)c12	inactive
Cc1onc(-c2c(Cl)cccc2Cl)c1C(=O)Cl	inactive
Cc1cc(OCCOCC[N+](C)(C)Cc2ccccc2)ccc1C(C)(C)CC(C)(C)C	inactive
CCCCCOc1ccc(C2SC(=O)NC2=O)cc1OCC (configuration not stated)	inactive
O=C1Nc2ccccc2C1(c1ccc(O)cc1)c1ccc(O)cc1	inactive
CC(C)(c1ccc(O)cc1)c1ccc(O)cc1	inactive
CCCCC(CC)COC(=O)c1ccccc1C(=O)O (configuration not stated)	inactive
N#C/C(=C1/SC[C@@H](c2ccc(Cl)cc2Cl)S1)n1ccnc1	inactive
COC(=O)c1cc(S(N)(=O)=O)ccc1OC	inactive
CC(=O)Nc1c(I)c(NC(C)=O)c(I)c(C(=O)O)c1I	inactive
OCc1cccnc1	inactive
Oc1ccc(CCNCCCCCCNCCc2ccccc2)cc1O	inactive
CC(C(O)c1ccccc1)N(C)CCOC(c1ccccc1)c1ccccc1 (configuration not stated)	inactive

From PubChem BioAssay (NCATS)
